# High-throughput results deposited in PubChem by National Center for Advancing Translational Sciences (NCATS).
# Most compounds without a hit are left out; they make up all but 2.9% or so of the library.
# A549 viability = kills or reduces viability of A549 cells in Nrf2 counter-screen; A549 ARE-Fluc cells, CellTiter-Fluor viability, 18-24 h; AID 504648; 390,000 tested, 0.16% active; Potency, µM (doses to about 46 µM), without a hit: top-dose activity change, negative = cytotoxicity, usual class: inhibitors; also: potency is read from the fitted curve at half-maximal effect; % is scaled to controls: 0 for no effect and ±100 for the full control effect
#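 A549 ARE_Fluc cells in 5% FBS OPTI-MEM were exposed to compounds in concentration-response for 18-24 h at 37 deg C. Viability was read by CellTiter-Fluor fluorescence (Ex 405/Em 525) after 30 min, before the luciferase read.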
# S2 tox = reduces viability in counter-screen for ATXN expression inhibitors; S2 cells (HEK-293 line with an ATXN2-luciferase reporter) viability, CellTiter-Fluor protease fluorescence, 24 h; Potency, µM (titrated, usually from 56.7 µM), hits mostly cytotoxic; 400,000 tested, 0.49% active; also: potency is read from the fitted curve at half-maximal effect; nearly all actives have a fitted effect of over 40% in size
# Nrf2 activator = activates Nrf2 signaling; AREc32 ARE-luciferase reporter (MCF7-derived line), luminescence, 24 h; Potency, µM (titrated, usually from 46.1 µM), inactives show at the top dose activation, most hits filed as activators; 410,000 tested, 0.31% active; AID 624171; also: potency is read from the fitted curve at half-maximal effect; % of control where 0% means no effect; nearly all actives have a fitted effect of over 65% in size
#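 Steps: seed AREc32_Fluc cells (1000/well, 5% FBS OPTI-MEM); incubate overnight at 37 deg C; add 23 nL compound; incubate 24 hr; add Steady-Glo; hold 30 min RT; read luminescence.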
# ATXN2 expr inh = reduces ATXN2 reporter expression in HEK-293 cells; HEK-293 ATXN2-luciferase reporter, luminescence, 24 h; Potency, µM (series often up to 57 µM), inactives show at the top dose activity change, negative = inhibition, hits mostly inhibitors; 360,000 tested, 0.72% active; AID 1745845; also: potency is read from the fitted curve at half-maximal effect; % is scaled to controls: 0 for no effect and ±100 for the full control effect; nearly all actives have a fitted effect of over 55% in size
#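 qHTS (up to 57 uM final) was run with 24 h compound exposure of reporter cells at 37 °C. Each well was multiplexed: SteadyGlo luminescence measured ATXN2-luciferase expression after a fluorogenic Gly-Phe-AFC viability readout (25 uM final).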
# Nrf2 block = inhibitors of Nrf2 signaling; Potency, µM (titrated, usually from 46 µM), for the others: at the top dose activity change, negative = inhibition, hits mostly inhibitors; A549 ARE-Fluc reporter, luciferase luminescence, 18-24 h; 360,000 tested, 2.1% active; also: potency is read from the fitted curve at half-maximal effect; % is scaled to controls: 0 for no effect and ±100 for the full control effect; nearly all actives have a fitted effect of over 60% in size
#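 Two sequential reads on A549 ARE_Fluc cells exposed to compound for 18-24 h: a CellTiter-Fluor fluorescence read for viability, then a luciferase luminescence read for Nrf2/ARE activity.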
# EBOV entry S4 rt = blocks Ebola virus entry, screen 4 ratio readout. shares compounds with ATXN2 expr inh. Ebola pseudovirus entry assay, ratio channel. AC50, µM. 170 tested, 79% active. AID 1117308; calls by dose curve
# EBOV S4 blue = blocks Ebola virus entry, screen 4 blue channel readout; calls only; Ebola virus entry assay, blue channel fluorescence ratio; Channel: blue; AID 1117309; 170 tested, under 10 active; shares compounds with ATXN2 expr inh; call rule not given here
# EBOV entry S4 grn = Ebola virus entry blockers, screen 4 green channel | shares compounds with ATXN2 expr inh | Ebola virus entry reporter assay, green fluorescence channel; Channel: green | calls only | 170 tested, under 10 active | AID 1117316; call rule not given here
# SKNSH spheroid = reduced viability of SK-N-SH 3D spheroids, orthogonal test; shares compounds with ATXN2 expr inh; SK-N-SH 3D spheroid viability, PI/Hoechst imaging, 72 h; Potency, µM (highest dose often 30.7 µM), hits mostly inhibitors; 65 tested, 70% active; AID 1347135
# SJ-GBM2 3D tox = lowers viability of SJ-GBM2 3D spheroids | AID 1347136 | SJ-GBM2 3D spheroid viability, PI/Hoechst imaging, 72 h | 65 tested, 80% active | shares compounds with ATXN2 expr inh | Potency, µM (doses to about 30.7 µM), usual class: inhibitors
# Daoy 3D tox = Daoy 3D spheroid viability loss; 65 tested, 50% active; Daoy 3D spheroid viability, PI/Hoechst imaging, 72 h; shares compounds with ATXN2 expr inh; Potency, µM (titrated, usually from 30.7 µM), usual class: inhibitors
# TC32 3D casp = TC32 spheroid caspase-3/7 activation, orthogonal screen; TC32 3D spheroids, caspase-3/7 fluorescence imaging, 24 h; Potency, µM (doses to about 30.7 µM), actives largely listed as inhibitors; shares compounds with ATXN2 expr inh; 65 tested, 30% active; AID 1347138
# TC32 spheroid = TC32 3D spheroid viability loss | AID 1347139 | TC32 3D spheroid viability, PI/Hoechst imaging, 72 h | shares compounds with ATXN2 expr inh | Potency, µM (series often up to 30.7 µM), usual class: inhibitors | 65 tested, 60% active
# MG63 spheroid = kills MG-63 (6-TG R) spheroids in orthogonal 3D test; 65 tested, 50% active; shares compounds with ATXN2 expr inh; MG-63 (6-TG R) 3D spheroid viability, PI/Hoechst imaging, 72 h; Potency, µM (highest dose often 30.7 µM), hits mostly inhibitors
# RD 3D tox = RD 3D spheroid viability loss | shares compounds with ATXN2 expr inh | RD rhabdomyosarcoma 3D spheroid viability, PI/Hoechst imaging, 72 h | Potency, µM (top dose mostly 30.7 µM), most hits filed as inhibitors | 65 tested, 50% active
# Active calls of the source: *; i = inactive; ? = inconclusive; / = no result given. Unless noted, calls follow the shape of the dose curve; as a rule, active = well fitted curve in the direction sought with a large enough effect; inconclusive = small, poorly fitted or top-dose-only effect, or another doubt; inactive = no such curve, though single readings can be large; an effect the other way counts as inactive or inconclusive.
SMILES,A549 viability,S2 tox,Nrf2 activator,ATXN2 expr inh,Nrf2 block,others
C#Cc1cccc(Nc2ncnc3cc(OCCOC)c(OCCOC)cc23)c1,/,?,/,?,/,EBOV entry S4 rt=i;EBOV S4 blue=i;EBOV entry S4 grn=i
C[C@H](CO)N1C[C@H](C)[C@@H](CN(C)C(=O)c2ccc3c(c2)OCO3)Oc2cc(/C=C/c3ccccc3)ccc2S1(=O)=O,/,?,-1.0%,?,/,
COC(=O)C(C)Oc1ccc(Cc2ncc(C(F)(F)F)cc2Cl)cc1 (stereo not drawn),0.3%,?,-0.4%,/,-1.1%,
CCOP(=O)(OCC)/C(C#N)=C/c1ccc(-c2ccc(F)cc2F)o1,-12.4%,?,-0.5%,/,-28.8%,
COC(=O)C1=CCCN(C)C1,0.3%,i,3.1%,40.6%,?,SKNSH spheroid=12.8µM*;SJ-GBM2 3D tox=?;Daoy 3D tox=i;TC32 3D casp=?;TC32 spheroid=4.06µM*;MG63 spheroid=i;RD 3D tox=i
c1ccc2c(CN3CCCCCC3)c[nH]c2c1,-6.5%,i,?,-7.4%,-18.2%,
O=C1NCCOC(=O)[C@@H](Cc2ccc(F)cc2)CC/C=C/C[C@@H]1CC(=O)N(CCO)Cc1ccccc1,-5.5%,i,1.6%,3.1%,8.0%,
CCc1ccc(NC(=O)CN2C(=O)C3(SCC(=O)N3c3ccc(F)c(F)c3)c3ccccc32)cc1 (stereo not drawn),-16.8%,i,5.0%,?,?,
C[C@]12N[C@@H](Cc3ccccc31)c1ccccc12,/,i,/,/,/,
CCOc1ccc(NC(=O)CN(c2ccc(Cl)cc2C)S(=O)(=O)c2ccccc2)cc1,-16.8%,i,3.3%,-14.8%,?,
CC(=O)N1c2ccc(S(=O)(=O)N3CCCC(C(=O)Nc4cc(C)cc(C)c4)C3)cc2CC1C (stereo not drawn),14.5%,i,3.6%,1.8%,?,
Cc1ccc(Cn2c(=O)n(CCCCC(=O)NCc3ccccc3Cl)c(=O)c3ccccc32)cc1,-9.0%,?,-1.6%,?,?,
C=C1C[C@H]2[C@H]3CCC(=O)[C@@]3(C)CC[C@@H]2[C@@]2(C)C=CC(=O)C=C12,/,/,/,-0.9%,/,
Fc1ccc(C(OCCN2CCCC2)c2ccc(F)cc2)cc1,-12.1%,i,0.3%,-13.9%,5.3%,
CCc1ccccc1NC(=O)CN1CCN(C(=O)COc2ccccc2C#N)CC1,-0.6%,i,-0.2%,/,-8.2%,
COP(=S)(OC)Oc1cc(Cl)c(Cl)cc1Cl,/,i,/,31.3%,/,
O=C(O)CNC1c2ccccc2CSc2ccccc21 (stereo not drawn),1.9%,i,-0.8%,0.9%,5.3%,
